TRPML1 inh: qHTS for Inhibitors of the Human Mucolipin Transient Receptor Potential 1 (TRPML1). TRPML1-inducible cells, Ca2+ dye fluorescence, FDSS; stronger effect = lower value; inhibition of EC80 agonist-evoked calcium signal. activity change, negative = inhibition, % (concentration not given with the values). hit rate 0.02% among 390,000. AID 624415, 2012; in the data active means activity change below about -50%; inconclusive means between about -30% and that limit;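 further: stimulus is agonist 54-4 at its EC80 concentration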
Target sequence (Q9GZU1 whole entry, looked up): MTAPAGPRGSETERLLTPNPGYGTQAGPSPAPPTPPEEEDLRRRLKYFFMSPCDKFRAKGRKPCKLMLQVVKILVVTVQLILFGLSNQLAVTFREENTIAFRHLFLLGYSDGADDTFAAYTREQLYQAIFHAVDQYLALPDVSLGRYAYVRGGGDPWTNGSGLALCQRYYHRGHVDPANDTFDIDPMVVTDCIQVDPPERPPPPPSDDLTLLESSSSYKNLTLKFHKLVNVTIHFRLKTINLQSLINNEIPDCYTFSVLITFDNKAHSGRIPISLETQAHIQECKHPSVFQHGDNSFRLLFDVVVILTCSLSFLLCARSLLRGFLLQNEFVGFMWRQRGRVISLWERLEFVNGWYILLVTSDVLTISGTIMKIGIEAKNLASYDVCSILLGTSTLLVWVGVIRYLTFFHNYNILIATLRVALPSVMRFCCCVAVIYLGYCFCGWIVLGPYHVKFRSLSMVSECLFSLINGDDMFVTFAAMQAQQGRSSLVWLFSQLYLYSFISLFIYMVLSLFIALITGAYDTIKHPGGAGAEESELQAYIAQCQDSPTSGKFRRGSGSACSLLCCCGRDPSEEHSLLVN
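TRPML1-DL cells, Tet-induced overnight (~16 h, 37 °C) at 1,500 cells/well, were loaded with Ca8 no-wash dye plus quencher for 45-90 min at room temperature. Compounds were pinned during FDSS kinetic reading; agonist 54-4 at EC80 (4 uM final) then added.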
TRHR agonist: qHTS for Small Molecule Agonists and Allosteric Enhancers of Human TRH Receptor: Primary Screen for Agonists; Thyrotropin-releasing hormone receptor (Homo sapiens), P34981; TRHR cells, calcium flux fluo-8, FDSS agonist mode; activation, % at 2 µM; hit rate 0.18% among 360,000; AID 493084, 2011; in the data active means activation above about 30%
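Read-out: compound-evoked intracellular calcium rise in TRHR cells, fluo-8 dye, kinetic FDSS fluorescence at 1 s/cycle following a 10-cycle baseline. Cells cultured overnight before dye loading (30 min–1.5 h, RT).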
TRPML1 ag: qHTS for Agonists of the Human Mucolipin Transient Receptor Potential 1 (TRPML1); Mucolipin-1 (Homo sapiens), Q9GZU1; hit rate 0.12% among 410,000; AID 624414, 2012; TRPML1-expressing cells, Ca2+ dye fluorescence, FDSS; activation, % (no concentration beside the values); in the data active means activation above about 50%; inconclusive means mostly about 30% to 49%
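TRPML1-DL cells, Tet-induced overnight (~16 h, 37 degrees C), loaded 45-90 min at room temperature with Ca8 no-wash calcium dye plus quencher. FDSS fluorescence: 10 s baseline, compound pin-transfer, 110 s agonist read, then EC80 54-4 (4uM final) and 110 s antagonist read.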
TRHR PAM: qHTS for Small Molecule Agonists and Allosteric Enhancers of Human TRH Receptor: Primary Screen for Enhancers; Thyrotropin-releasing hormone receptor (Homo sapiens), P34981; TRHR cells, fluo-8 calcium fluorescence, EC20 TRH enhancement; enhancement, % at 2 µM; hit rate 0.66% among 360,000; AID 493056, 2011; in the data active means enhancement above about 30%
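Enhancer read-out: after compound pinning and an initial kinetic agonist-mode read, an EC20 of TRH (10 nM final) was injected and fluo-8 calcium signal (Ex 480/Em 530) followed at 1 s/cycle for 100 cycles in TRHR-expressing cells.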
Numbers stand for hits; n = inactive; u = inconclusive; x = not tested or not shown. Only some compounds are listed: those with a hit (about 0.81% of all), similar ones and a draw of the others.

SMILES	TRPML1 inh	TRHR agonist	TRPML1 ag	TRHR PAM
COc1cc(OC)c2c(c1)C(=O)OC2OC (stereo not given)	n	n	n	36
Fc1ccccc1-c1nnc2ccc3ccccc3n12	n	n	n	36
Nc1cc(=O)[nH]c(=S)[nH]1	x	x	n	x
Cc1ncoc1C(=O)N1CCCC(C(=O)Nc2cccc(-c3ccc(F)cc3)c2)C1 (stereo not given)	n	n	53	n
COc1ccc(/C=C(/C(=O)c2ccc(Cl)cc2Cl)n2cncn2)cc1	n	n	n	n
CC(=O)Nc1ccc(N2CCN(c3ccc(F)cc3)CC2)cc1	n	n	n	33
COc1ccc(C)cc1S(=O)(=O)Nc1cccc(-c2cn3cccnc3n2)c1	n	n	n	31
COC(=O)C1=C(C)N(Cc2ccccc2)C(=S)N[C@H]1c1ccccc1	n	n	64.6	n
Cc1ccc(O)c(C(=O)c2cnc3c(c2)COc2ccccc2-3)c1	n	n	n	n
CCOC(=O)Cc1csc(NC(=O)c2sc3nc4c(C)cc(C)cc4cc3c2N)n1	n	38	n	n
OC(C[n+]1ccccc1Cl)c1ccccc1 (stereo not given)	x	x	n	x
CC1CCCCN1C(=O)Cn1c(=O)oc2cc(S(=O)(=O)N3CCCC3)ccc21 (stereo not given)	n	n	n	33.7
N#Cc1ccc(C(=O)NCC(=O)OC(C(=O)Nc2cc(C(F)(F)F)ccc2Cl)c2ccccc2)cc1 (stereo not given)	x	n	x	n
Cc1ccc(C)c(N2CCN(C(c3ccccc3)c3nnnn3C(C)(C)C)CC2)c1 (stereo not given)	x	x	86	x
CCOc1cccc(CN(CC)CC2CCCN(CCc3cccc(OC)c3)C2)c1O (stereo not given)	n	n	n	34
CCC(=O)NC(/C=C/c1ccccc1)c1cc([N+](=O)[O-])c2cccnc2c1O (stereo not given)	x	n	x	32
CCN(CC)c1ccc(/C=C2\C=Cc3ccccc32)cc1	x	x	n	x
NC(=O)c1ccc(/C=N/O)nc1	n	n	n	38
CCCCn1nnnc1C(c1cc2ccccc2o1)N1CCN(c2c(C)cccc2C)CC1 (stereo not given)	x	x	n	x
Cc1cc2c(s1)c1cnn(Cc3ccc(Br)cc3F)c(=O)c1n2C	x	n	x	n
COc1ccccc1OCC(=O)Nc1ccc(S(=O)(=O)N2CCOCC2)cc1	n	n	n	n
Cc1ccc(S(=O)(=O)N2CCN(c3nc(-n4ccnc4)nc4ccccc34)CC2)cc1	x	x	n	x
O=c1[nH]cc(CCc2ccccc2)c2ncncc12	x	x	n	x
COc1cccc(C(C2=C(O)CC(C)(C)CC2=O)C2C(=O)CC(C)(C)CC2=O)c1 (stereo not given)	n	n	n	34.5
O=C1c2ccccc2C(=O)N1c1ccc(Cl)cc1	x	n	x	n
SMILES	TRPML1 inh	TRHR agonist	TRPML1 ag	TRHR PAM
O=Cc1ccnc2ccccc12	x	x	n	x
CCOc1ccc(Nc2nc(Nc3ccc(OCC)cc3)nc(N3CCOCC3)n2)cc1	n	n	n	34.5
Cc1ccccc1-n1c(C)c(C#N)c(=O)c(-[n+]2ccccc2)c1[S-]	n	n	n	n
CN(Cc1cc(-c2ccccc2)on1)C(=O)c1cc(COc2c(F)cccc2F)on1	x	n	x	34
CNc1ccc(C=O)cc1Cl	x	x	n	x
COc1ccc(C2N3CC4(C)CN2CC(C)(C3)C4O)cc1OC (stereo not given)	n	n	n	31
CC(C)(C)OC(=O)n1c2ccsc2c2cnn(Cc3ccccc3F)c(=O)c21	x	n	x	n
Oc1ccc(NCc2ccccc2OCc2ccc(Cl)cc2)cc1	n	n	n	47
CCn1c(C(=O)N2CCC(C(=O)N3CCN(c4ccc(OC)cc4)CC3)CC2)cc2sccc21	n	n	n	n
COc1ccc2nc(NC(=O)c3cc(=O)c4ccccc4o3)sc2c1	n	n	n	40
CC1CCCCN1S(=O)(=O)c1ccc(S(=O)(=O)N2CCCC2)cc1 (stereo not given)	n	n	n	n
CCOc1cc(C(Nc2cc(C)ccn2)c2ccc3cccnc3c2O)ccc1OC (stereo not given)	n	n	n	41.0
Cc1nnc(SCCOC(N)=O)n1C	n	n	n	n
C=CCn1cc(C(=O)N2CCN(C)CC2)c(=O)c2cc(S(=O)(=O)N3CCCC3)ccc21	n	n	n	n
O=C(c1ccc2nccnc2c1)N1CCN(c2cccc(C(F)(F)F)c2)CC1	n	n	n	30.5
O=C(c1cccc(F)c1)N1CCN(c2cccc(C(F)(F)F)c2)CC1	n	n	n	n
COc1ccc(CN2CC[C@H]3C=CC[C@@H](C(=O)Nc4nccs4)[C@H]3C2=O)cc1OC	x	x	n	x
COc1ccc(N2CCN(C(c3ccccc3)c3nnnn3C(C)C)CC2)cc1 (stereo not given)	x	x	61	x
CS(=O)(=O)c1ccc(NC(=O)COc2ccccc2C(=O)Nc2ccccc2)cc1	x	x	n	x
Cc1ccc(N=Cc2sc(O)c3ccccc23)cc1	n	66.4	n	n
COc1ccc2oc(=O)cc(CN3CCN(c4ccccc4OC)CC3)c2c1	n	n	n	n
C[n+]1ccnc2ccccc21	x	x	n	x
COc1ccc(N2CCN(C(c3ccccc3)c3nnnn3C(C)(C)C)CC2)cc1 (stereo not given)	x	x	n	x
CCOC(=O)Cn1c(=O)n(C2CCCC2)c(=O)c2ccccc21	n	n	n	41
CC1CCCC(NC(=O)C2CCCN2S(=O)(=O)c2cccc3nsnc23)C1C (stereo not given)	n	n	n	35.6
SMILES	TRPML1 inh	TRHR agonist	TRPML1 ag	TRHR PAM
Cc1ccc(O)c(C(=O)c2cc(C#N)c(=O)n(-c3nccs3)c2)c1	n	n	63	n
CC(C)(C)Cc1c(-c2ccc(C#N)cc2)nc2c(Cl)cc(C(F)(F)F)cn12	n	x	72	x
Cc1cc(O)c(C(=O)c2cnc3c(c2)COc2ccccc2-3)cc1Cl	n	n	n	35
CN1CCN(C(=O)c2ccc(Cl)cc2)CC1	n	n	n	33
CCc1ccc(NC(=O)c2sc3nc(C)cc(C)c3c2NC(=O)c2ccccc2OC)cc1	n	n	n	40
O=C(Oc1ccc2c(c1)OCO2)c1cccs1	-50.1	n	n	n
CCc1ccc(OC)c(S(=O)(=O)NCCOc2ccccc2)c1	n	n	n	30.8
CN1CCN(C(=O)c2ccc(CSc3ccc(Cl)cc3)cc2)CC1	n	n	n	n
CN(C)c1ccc(/C=C/c2cc3ccccc3c[n+]2C)cc1	x	x	n	x
COc1ccc(NS(=O)(=O)c2cc(Br)cc3c2N(C(=O)C2CC2)CC3)cc1OC	n	n	n	49
COc1cc2nc(N3CCOCC3)nc(NC3CCN(Cc4ccccc4)CC3)c2cc1OC	x	x	n	x
